# From PubChem BioAssay (NCATS)
# Results filed as inconclusive are left out. Entries that show only a call come without a potency. Activity calls are given as the source filed them. The call rests on the fitted dose curve; in most records, active means well fitted curve in the direction sought with a large enough effect; inconclusive means small, poorly fitted or top-dose-only effect, or another doubt; inactive means no such curve, though single readings can be large; an effect the other way counts as inactive or inconclusive.
# Assays:
# [1] = Quantitative High-Throughput drug screen in 47 multiple myeloma cell lines against the NCATS MIPE library collection: H1112_PLB cell viability assay (AID 1918967; further: nearly all actives have a fitted effect of over 30% in size; further: potency means the concentration at half of the fitted maximal effect)
# Procedure, shortened: (§1)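 Relative luminescence from CellTiter-Glo served as the viability signal, referenced to DMSO-treated (100%) and cell-free medium (0%) controls. Treatment lasted 48 hours at 37C with 500 cells per well.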
# [2] = Quantitative High-Throughput drug screen in 47 multiple myeloma cell lines against the NCATS MIPE library collection: KMS27_JCRB cell viability assay (AID 1918970); further: nearly all actives have a fitted effect of over 30% in size; further: potency means the concentration at half of the fitted maximal effect
# Procedure, shortened: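 CellTiter-Glo luminescence after 48 h drug exposure at 37 °C; 500 cells/well, 1536-well format, pin-tool compound addition; DMSO = 100%, media-only = 0% viability.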
# [3] = Quantitative High-Throughput drug screen in 47 multiple myeloma cell lines against the NCATS MIPE library collection: KMS12PE_JCRB cell viability assay (AID 1918972); further: nearly all actives have a fitted effect of over 30% in size; further: potency means the concentration at half of the fitted maximal effect; on viability: series mostly up to about 46 µM
# Procedure, shortened: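 Viability readout: CellTiter-Glo luminescence following 5 min room-temperature incubation with reagent. Prior exposure: 48 h, 37C, humidified 5% CO2, 500 cells per well.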
# [4] = Quantitative High-Throughput drug screen in 47 multiple myeloma cell lines against the NCATS MIPE library collection: MMM1_PLB cell viability assay (AID 1918976); further: nearly all actives have a fitted effect of over 35% in size; further: potency means the concentration at half of the fitted maximal effect
# Procedure, shortened: (§2)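 Cells were exposed to library compounds for 48 hours, after which ATP was measured by CellTiter-Glo. Signal was taken as median relative luminescence units.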
# [5] = Quantitative High-Throughput drug screen in 47 multiple myeloma cell lines against the NCATS MIPE library collection: MOLP8_DSMZ cell viability assay (AID 1918977); further: nearly all actives have a fitted effect of over 45% in size; further: potency means the concentration at half of the fitted maximal effect
# Procedure, shortened: as §2
# [6] = Quantitative High-Throughput drug screen in 47 multiple myeloma cell lines against the NCATS MIPE library collection: NCIH929_DSMZ cell viability assay (AID 1918978); further: nearly all actives have a fitted effect of over 35% in size; further: potency means the concentration at half of the fitted maximal effect
# Procedure, shortened: as §2
# [7] = Quantitative High-Throughput drug screen in 47 multiple myeloma cell lines against the NCATS MIPE library collection: OCIMY1_PLB cell viability assay (AID 1918979); further: nearly all actives have a fitted effect of over 35% in size; further: potency means the concentration at half of the fitted maximal effect; on viability: series mostly up to about 46 µM
# Procedure, shortened: as §2
# [8] = Quantitative High-Throughput drug screen in 47 multiple myeloma cell lines against the NCATS MIPE library collection: MM1R_ATCC cell viability assay (AID 1918981); further: nearly all actives have a fitted effect of over 35% in size; further: potency means the concentration at half of the fitted maximal effect
# Procedure, shortened: as §2
# [9] = Quantitative High-Throughput drug screen in 47 multiple myeloma cell lines against the NCATS MIPE library collection: LP1_DSMZ cell viability assay (AID 1918982); further: nearly all actives have a fitted effect of over 35% in size; further: potency means the concentration at half of the fitted maximal effect
# Procedure, shortened: as §2
# [10] = Quantitative High-Throughput drug screen in 47 multiple myeloma cell lines against the NCATS MIPE library collection: KMS28PE_JCRB cell viability assay (AID 1918983); further: nearly all actives have a fitted effect of over 35% in size; further: potency means the concentration at half of the fitted maximal effect
# Procedure, shortened: as §2
# [11] = Quantitative High-Throughput drug screen in 47 multiple myeloma cell lines against the NCATS MIPE library collection: L363_DSMZ cell viability assay (AID 1918984); further: nearly all actives have a fitted effect of over 40% in size; further: potency means the concentration at half of the fitted maximal effect
# Procedure, shortened: as §2
# [12] = Quantitative High-Throughput drug screen in 47 multiple myeloma cell lines against the NCATS MIPE library collection: KMS34_JCRB cell viability assay (AID 1918985); further: nearly all actives have a fitted effect of over 40% in size; further: potency means the concentration at half of the fitted maximal effect
# Procedure, shortened: as §2
# [13] = Quantitative High-Throughput drug screen in 47 multiple myeloma cell lines against the NCATS MIPE library collection: Karpas25_ECACC cell viability assay (AID 1918968; further: nearly all actives have a fitted effect of over 35% in size; further: potency means the concentration at half of the fitted maximal effect)
# Procedure, shortened: as §1
# [14] = Quantitative High-Throughput drug screen in 47 multiple myeloma cell lines against the NCATS MIPE library collection: KMS12BM_JCRB cell viability assay (AID 1918971); further: nearly all actives have a fitted effect of over 35% in size; further: potency means the concentration at half of the fitted maximal effect
# Procedure, shortened: (§3)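 Myeloma cells (500 per well) were exposed to MIPE 4.0 compounds by pin transfer and incubated 48 hours at 37C, 5% CO2. Viability was read as ATP by CellTiter-Glo luminescence, normalised to DMSO (100%) and media-only (0%) wells.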
# [15] = Quantitative High-Throughput drug screen in 47 multiple myeloma cell lines against the NCATS MIPE library collection: MM1S_ATCC cell viability assay (AID 1918980); further: nearly all actives have a fitted effect of over 45% in size; further: potency means the concentration at half of the fitted maximal effect
# Procedure, shortened: as §2
# [16] = Quantitative High-Throughput drug screen in 47 multiple myeloma cell lines against the NCATS MIPE library collection: OCIMY7_PLB cell viability assay (AID 1918987); further: series mostly up to about 46 µM; nearly all actives have a fitted effect of over 65% in size
# Procedure, shortened: as §2
# [17] = Quantitative High-Throughput drug screen in 47 multiple myeloma cell lines against the NCATS MIPE library collection: OCIMY5_PLB cell viability assay (AID 1918988); further: nearly all actives have a fitted effect of over 65% in size; further: potency means the concentration at half of the fitted maximal effect
# Procedure, shortened: as §2
# [18] = Quantitative High-Throughput drug screen in 47 multiple myeloma cell lines against the NCATS MIPE library collection: KMS26_JCRB cell viability assay (AID 1918975); further: nearly all actives have a fitted effect of over 45% in size; further: potency means the concentration at half of the fitted maximal effect
# Procedure, shortened: as §3
# [19] = Quantitative High-Throughput drug screen in 47 multiple myeloma cell lines against the NCATS MIPE library collection: KMS20_JCRB cell viability assay (AID 1918973); further: nearly all actives have a fitted effect of over 45% in size; further: potency means the concentration at half of the fitted maximal effect
# Procedure, shortened: as §1
SMILES,Potency [1],Potency [2],Potency [3],Potency [4],Potency [5],Potency [6],Potency [7],Potency [8],Potency [9],Potency [10],Potency [11],Potency [12],Potency [13],Potency [14],Potency [15],Potency [16],Potency [17],Potency [18],Potency [19]
Nc1nc(N)nc(-c2cc(Cl)ccc2Cl)n1,inactive,inactive,inactive,0.0526 µM (active),inactive,inactive,inactive,inactive,inactive,inactive,inactive,inactive,–,–,–,–,–,–,–
Cc1nnc(C(=O)NC(C)(C)c2nc(C(=O)NCc3ccc(F)cc3)c(O)c(=O)n2C)o1,inactive,–,–,7.43 µM (active),inactive,inactive,inactive,inactive,inactive,inactive,inactive,inactive,inactive,inactive,inactive,inactive,–,–,–
CNS(=O)(=O)Cc1ccc2[nH]cc(CCN(C)C)c2c1,inactive,inactive,inactive,–,–,inactive,inactive,inactive,inactive,–,–,inactive,–,–,–,–,inactive,–,–
CC(=O)[C@H]1CC[C@H]2[C@@H]3CC=C4C[C@@H](O)CC[C@]4(C)[C@H]3CC[C@]12C,inactive,–,inactive,–,–,inactive,inactive,–,inactive,inactive,–,inactive,inactive,–,inactive,–,–,–,–
CC(C)C1CCC(C(=O)N[C@H](Cc2ccccc2)C(=O)O)CC1 (some centres undefined),inactive,inactive,inactive,–,–,inactive,–,inactive,inactive,–,–,inactive,–,–,16.6 µM (active),–,–,inactive,–
COc1nc(N)nc2c1ncn2[C@@H]1O[C@H](CO)[C@@H](O)[C@@H]1O,inactive,–,inactive,–,inactive,inactive,inactive,inactive,inactive,inactive,–,–,inactive,–,–,–,inactive,–,–
CCN(CC)CCn1c(=O)c(Cc2ccc(OC)cc2)nc2ccccc21,inactive,10.5 µM (active),inactive,–,–,inactive,inactive,inactive,inactive,inactive,inactive,–,–,–,inactive,–,inactive,–,–
CN(C)c1ccc(C(=C2C=CC(=[N+](C)C)C=C2)c2ccc(N(C)C)cc2)cc1,0.0372 µM (active),–,0.0093 µM (active),0.132 µM (active),52.6 nM (active),26.4 nM (active),2.09 µM (active),132 nM (active),0.418 µM (active),0.105 µM (active),–,105 nM (active),0.0118 µM (active),–,0.105 µM (active),–,0.0743 µM (active),0.166 µM (active),–
CCn1cc(C(=O)O)c(=O)c2cc(F)c(N3CCNCC3)cc21,inactive,inactive,–,inactive,–,inactive,inactive,–,–,2.96 µM (active),–,–,inactive,–,–,–,inactive,–,inactive
O=C(NCC1CN(c2ccc(N3CCOCC3=O)cc2)C(=O)O1)c1ccc(Cl)s1 (centres undefined),inactive,–,–,–,inactive,inactive,inactive,inactive,–,inactive,–,inactive,16.6 µM (active),inactive,–,–,–,–,–
CCCN[C@H]1CCc2nc(N)sc2C1,inactive,–,–,–,inactive,–,inactive,–,inactive,inactive,–,inactive,2.09 µM (active),–,0.833 µM (active),–,–,–,inactive
CC1=CC(=O)c2ccccc2C1=O,20.9 µM (active),–,inactive,8.33 µM (active),–,9350 nM (active),–,9350 nM (active),–,–,–,–,9.35 µM (active),–,18.7 µM (active),–,16.6 µM (active),–,–
CC(C)NCC(O)c1ccc(NS(C)(=O)=O)cc1 (centres undefined),inactive,inactive,inactive,2.09 µM (active),–,inactive,inactive,inactive,–,inactive,–,–,–,–,7.43 µM (active),–,–,–,–
CC1=NN(c2ccccc2)C(=O)C1,inactive,inactive,inactive,–,inactive,–,inactive,inactive,–,inactive,–,–,–,–,inactive,–,–,–,–
CC1CC2C3CCC4=CC(=O)C=C[C@]4(C)[C@@]3(F)[C@@H](O)C[C@]2(C)[C@@]1(O)C(=O)CO (some centres undefined),inactive,inactive,inactive,0.0264 µM (active),935 nM (active),52.6 nM (active),–,inactive,–,0.0935 µM (active),–,–,0.209 µM (active),–,0.59 µM (active),–,2.64 µM (active),–,–
N[C@@H](C(=O)N[C@@H]1C(=O)N2C(C(=O)O)=C(Cl)CS[C@H]12)c1ccccc1,inactive,inactive,inactive,–,inactive,inactive,–,–,inactive,inactive,–,inactive,–,–,inactive,–,–,inactive,inactive
CCOC(=O)c1ccc(C#Cc2ccc3c(c2)C(C)(C)CCS3)nc1,20.9 µM (active),inactive,11.8 µM (active),–,–,–,inactive,–,–,–,–,inactive,–,–,–,–,–,–,inactive
COC(=O)Nc1nc2ccc(C(=O)c3ccccc3)cc2[nH]1,2.64 µM (active),–,–,–,–,3720 nM (active),0.833 µM (active),1660 nM (active),1.87 µM (active),1.87 µM (active),–,935 nM (active),3.72 µM (active),1.48 µM (active),3.72 µM (active),–,0.418 µM (active),8.33 µM (active),1.32 µM (active)
CC(C)(C)C(=O)OCOP(=O)(COCCn1cnc2c(N)ncnc21)OCOC(=O)C(C)(C)C,3.72 µM (active),0.469 µM (active),–,18.7 µM (active),–,209 nM (active),11.8 µM (active),332 nM (active),16.6 µM (active),4.18 µM (active),4.69 µM (active),–,1.66 µM (active),–,2.09 µM (active),–,1.87 µM (active),6.62 µM (active),–
